A selection: hits, their analogues and other compounds. The true share with any hit is near 7.3%.
HCV inh = qHTS Assay for Inhibitors of Hepatitis C Virus (HCV); Huh7.5.1 HCVcc-Cre infection, luciferase reporter, 44 h; Potency, µM (doses to about 41.8 µM), without a hit: at the top dose activity change, negative = inhibition, most hits filed as inhibitors; 340,000 compounds, 3.4% hits; active = well fitted inhibition curve with a large enough effect; inconclusive = small, poorly fitted or top-dose-only effect, or another doubt; inactive = no such curve, though single readings can be large or run the other way; also: potency is read from the fitted curve at half-maximal effect
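Luciferase read-out (15 sec integration) after a 15 min room-temperature substrate step quantifies HCVcc-Cre infection. Cells, 1,000 per well, had compound added 4 h post-plating, then virus at ~0.5 moi, and were cultured 44 h.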
Vaccinia mCherry = qHTS for Stage-Specific Inhibitors of Vaccinia Orthopoxvirus: mCherry Reporter Primary qHTS. Vaccinia virus mCherry reporter infection, fluorescence. Potency, µM (highest dose often 36.5 µM), inactives show at the top dose activity change, negative = inhibition, actives largely listed as inhibitors. 310,000 compounds, 0.63% hits; calls by dose curve; tested in A549 cells; also: potency is read from the fitted curve at half-maximal effect; nearly all actives have a fitted effect of over 35% in size
HCMV antiviral = qHTS Assay for inhibitors of the human cytomegalovirus (HCMV); HFF cells, HCMV-luciferase reporter, 72 h; active compounds read low; activity change, negative = inhibition, % at 57.5 µM; 410,000 compounds, 4.5% hits; AID 1259415, 2018; in the data active = activity change below about -60%; inconclusive = no clear call, values can overlap the other calls; inactive = above about -39%
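Compounds were evaluated in HFFs infected with an HCMV luciferase reporter virus (MOI 1 PFU/cell). Luciferase in lysates collected 72 h post infection served as the replication measure.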
FMDV antiviral = High Throughput Screening for Foot and Mouth Disease Virus Antivirals | FMDV antiviral cell-based qHTS | Potency, µM (doses to about 57.9 µM), for inactives: at the top dose activity change, negative = inhibition, most hits filed as inhibitors | 410,000 compounds, 1.2% hits; calls by dose curve; tested in HEK293T cells; also: read-out not given here; potency is read from the fitted curve at half-maximal effect; nearly all actives have a fitted effect of over 45% in size
Vaccinia Venus = qHTS for Stage-Specific Inhibitors of Vaccinia Orthopoxvirus: Venus Reporter Primary qHTS | Vaccinia virus Venus reporter expression, fluorescence | Potency, µM (highest dose often 36.5 µM), for inactives: top-dose activity change, negative = inhibition, most hits filed as inhibitors | AID 720580, 2013 | 330,000 compounds, 0.46% hits; calls by dose curve; tested in A549 cells; also: potency is read from the fitted curve at half-maximal effect; nearly all actives have a fitted effect of over 30% in size
The depositor's hits bear a star; i = inactive; ? = inconclusive; nt = no result shown; ! = not confirmed by another sample; [ ] = remark or other dose. % is scaled to controls: 0 for no effect and ±100 for the full control effect.

SMILES	HCV inh	Vaccinia mCherry	HCMV antiviral	FMDV antiviral	Vaccinia Venus
c1ccc(CN2CCN(c3nc(NCc4ccco4)c4ccccc4n3)CC2)cc1	?	?	-34	32µM*	?
CCCNC(=O)c1cc(S(=O)(=O)N2CCc3ccccc32)cn1C	8.9µM*	-4%	?	?	-24%
O=S(=O)(Nc1c(S(=O)(=O)c2ccccc2)c2nc3ccccc3nc2n1C1CCCCC1)c1ccccc1	8%	13µM*	35	?	10µM*
COc1cc2c(cc1OC)CN(c1ccc(-c3ccccc3OC)nn1)CC2	?	-19%	nt	35µM*	1%
CN(Cc1ccccc1)C(=O)c1ccc(CSc2nc3cccnc3n2Cc2ccccc2)cc1	nt	?	-71*	?	?
O=C(CC1N=C2c3ccccc3N=C(SCC(=O)Nc3ccc(F)cc3)N2C1=O)NCc1cccs1 (stereo unspecified)	nt	-19%	16	-21%	-6%
Cc1ccc2cccc(OCCCOc3ccccc3F)c2n1	10µM*	nt	8	33%	nt
OCCN1CCN(c2nc(NCc3ccco3)c3ccccc3n2)CC1	?	nt	-33	20%	-15%
COc1cc2cc(-c3ccc(O)cc3O)nc(C)c2cc1OC	5.6µM*	-20%	-97*	-17%	1%
CC1(C(=O)NCc2cccc(C(F)(F)F)c2)CCN1Cc1ccc2ccccc2c1 (stereo unspecified)	nt	i	-72*	0%	-9%
COc1ccccc1C1CN(Cc2cnn(C)c2C)Cc2ccccc2O1 (stereo unspecified)	nt	-18%	nt	-10%	-1%
Cc1ccc(C(=O)O/N=C(\N)c2ccccn2)cc1C	23%	1%	?	-98%	-6%
O=C(NC1(Cc2ccccc2)CCN(CCCc2ccccc2)C1=O)c1ccccc1 (stereo unspecified)	?	i	-98*	1%	?
CNC(=O)/C(C#N)=C/c1cc(C)n(-c2ccc(N3CCOCC3)cc2)c1C	-4%	nt	0	-5%	nt
O=C(Cn1cnc2c(nnn2Cc2ccccc2)c1=O)c1ccccc1	-1%	1%	15	-1%	-3%
O=C(Nc1nc2ccccc2s1)c1cccn(Cc2ccccc2)c1=O	nt	-3%	60	-36%	-21%
Cc1ccc(/C=C2/C(=O)ON=C2c2ccccc2)o1	22%	nt	28	?	nt
Cc1c(C(=O)N2CCOCC2)sc2ncn(CC(=O)N3CCC(C)CC3)c(=O)c12	38%	i	nt	-14%	0%
CC(C)N1CCc2c(sc(NC(=O)c3cc4cc([N+](=O)[O-])ccc4s3)c2C(N)=O)C1	?	?	-95*	-22%	-10%
O=C(Nc1ccc(Oc2ccc(NC(=O)c3ccco3)c(NC(=O)c3ccco3)c2)cc1)c1ccco1	25µM*	-9%	?	nt	-10%
Cc1nc2cc(NC(=O)C3CC34CCN(Cc3ccc(O)c(Cl)c3)CC4)ccc2s1 (stereo unspecified)	nt	i	nt	6%	-12%
CCOc1ccc(NC(=O)Cn2nnc(C(=O)NCCc3ccccc3)c2N)cc1	nt	-11%	-37	-15%	-16%
COc1ccc(OC)c(NC(=O)CSc2cn(CC(=O)N3CCCCCC3)c3ccccc23)c1	nt	-16%	?	?	-17%
COc1ccc(C(=O)N2CCC(c3noc4ccccc34)CC2)cc1OC	nt	nt	-65*	nt	nt
CC(=O)Nc1ccc(C(=O)Nc2cccc(S(=O)(=O)N(C)c3ccccc3)c2)cc1	?	nt	0	?	nt
SMILES	HCV inh	Vaccinia mCherry	HCMV antiviral	FMDV antiviral	Vaccinia Venus
CCOc1ccc(NC(=O)CCS(=O)(=O)c2cc3c4c(c2)CCN4C(=O)CC3)cc1	nt	-9%	10	-6%	-1%
CCOc1ccc(NC(=O)CC(=O)Nc2ccc(OCC)cc2)cc1	6%	nt	?	17%	nt
COc1ccccc1CNc1ccc(-c2nc(C)no2)cc1[N+](=O)[O-]	nt	-22%	33	0%	-11%
CN(C)C(=O)c1ccc(/C=C/c2ccnc3ccccc23)cc1	nt	-22%	nt	nt	1%
O=C(COc1ccc(S(=O)(=O)NC2CCCCC2)cc1)N1CCN(c2cccc(Cl)c2)CC1	7.1µM*	nt	-91*	?	nt
C=C1C[C@@]2(C)CCCC3=CC(=O)C=C[C@@]32Oc2ccccc21	nt	nt	-14	nt	nt
CCOC(=O)c1cc(-c2ccccc2)n(CCC(=O)Nc2ccc(OC)c(Cl)c2)c1C	nt	-20%	0	-9%	-13%
CCOc1ccccc1Nc1nc(-c2sc(NC(=O)c3ccco3)nc2C)cs1	?	?	2	-6%	?
NC(=O)c1ccccc1NC(=O)Cn1nc(Cc2cccnc2)c2ccccc2c1=O	nt	-21%	?	-14%	-11%
CN(Cc1cnc2nc(N)nc(N)c2n1)c1ccc(C(=O)NC(CCC(=O)O)C(=O)O)cc1 (stereo unspecified)	?	11µM*	-97*	-24%	?
Clc1ccc(Cn2ncc3c(N4CCN(c5ccccc5)CC4)ncnc32)cc1	nt	?	-102*	13µM*	?
CC(C)N1CCN(C(=O)c2ccc(OC3CCN(CCc4ccccc4)CC3)cc2)CC1	?	-14%	-21	24%	-11%
Cc1nc2ccc(Cl)cc2c(-c2ccccc2)c1C(=O)N(C)C	?	nt	-4	3%	nt
Cc1cc(C(=O)CN2C(=O)NC3(CCCc4sccc43)C2=O)c(C)n1-c1ccc(Cl)cc1 (stereo unspecified)	-26%	i	-62*	7%	-16%
Cc1ccc(NC(=O)c2ccc(-c3nn(C)c(=O)c4ccccc34)cc2)cc1	13µM*	nt	-38	?	nt
Fc1ccc(-c2cc(C(F)(F)F)nc(NCC3CCCO3)n2)cc1 (stereo unspecified)	10µM*	nt	-2	?	-24%
Fc1ccc(Nc2nc(SCc3ccc(Cl)cc3)nc3ccccc23)cc1	nt	-7%	?	-10%	-15%
Cc1cc(O)c(C=O)c2c1C(=O)Oc1c(COC(=O)/C=C/C(=O)O)c(O)c(C(=O)O)c(C)c1O2	nt	-7%	nt	-15%	-15%
O=C(CCCN1CCN(c2ccccc2)CC1)c1ccc(F)cc1	nt	i	-19	-9%	-13%
COC(=O)c1ccc(Cn2cnc3c(sc4nc(N5CCOCC5)c5c(c43)CCCC5)c2=O)o1	11µM*!	?	0	-1%	-4%
CCOc1ccc2nc(SCC(=O)N3CCCCCC3)c(C#N)cc2c1	7.9µM*	?	51	37%	-28%
Cc1nn2c(=O)cc(COC(=O)c3ccc(NC(=O)COc4ccccc4F)cc3)nc2s1	nt	-10%	4	10µM*	-23%
CCC1CSC(Nc2ccc(C(=O)/C=C/c3cccc(C)c3)cc2)=N1 (stereo unspecified)	?	nt	-63*	-24%	nt
O=C(c1ccccc1C(F)(F)F)N1CCOc2c(cc(-c3nc4ccccc4s3)cc2OC2CCOC2)C1 (stereo unspecified)	nt	i	nt	0%	?
CCN(c1ccc(OC)cc1)c1ncnc2nc[nH]c12	-5%	-14%	-88*	0%	-12%
COc1ccccc1/C=C/C(=O)NC(=S)NCC1CCCO1 (stereo unspecified)	-12%	-7%	-62*	-24%	-9%
Cc1ccc(-n2nc3c(N4CCC(C(=O)NCCc5ccccc5C)CC4)nnc(C)c3c2C)cc1	7.9µM*	10µM*	-19	?	13µM*
CN(C(=O)c1nn(C)c2c1COc1ccccc1-2)c1cccc(C(F)(F)F)c1	nt	-17%	-32	-13%	-13%

Source: PubChem
